We go through 93 molecules from ChEMBL document CHEMBL3988442, “University of Dundee, Small-Polar-MMV Screening Library” (2021).

Screen size: about 69,000 compounds; about 950 (1.4%) showed an effect of 50% or more. The full list was thinned out, with strong results kept by preference.

The assay deals with Mycobacterium tuberculosis. Nature of the assay: Cornell M. t heat shock assay. Also: in the data most compounds retested in dose-response had high values. The class given is functional, organism-based. More on the design: dose or concentration left out as unconfirmed.
With `Cc1ccc(OCc2nc(CNCCn3cccn3)cs2)cc1`, the “Percent Effect” value came out at 94.11%. As for `Cc1noc(C(C)C)c1C(=O)NCCCN1CCNCC1.Cl`, the figure is 0.9177%; as for `Cc1cccc(CN2CC[C@H]3[C@@H]2CC(=O)N3CC2CC2)n1.O=C(O)C(F)(F)F`, -9.975%. The value for `CN(C)C(=O)CC1CC2(CCN(CC3CC3)CC2)c2cc(F)ccc21.O=C(O)C(F)(F)F` (stereo not drawn) was -15.82%; that for `N#Cc1ccc(N2CCC3(CC2)CC(N2CCOCC2)CO3)cc1.O=C(O)C(F)(F)F` (stereo not drawn) was 25.96%. `Cc1cc(C)cc(Nc2nc(C)cc(=O)n2CC(=O)NC(C)C)c1`: the “Percent Effect” value came out at 5.735%.

Regarding `COCCN1CCC(c2nc3ccc(-c4ccccc4)cn3n2)CC1.O=C(O)C(F)(F)F`, the “Percent Effect” value amounted to -23.12%. For the molecule `Cc1ccc(CN2CCC(O)(Cn3nc(-c4cccs4)oc3=O)CC2)o1.O=C(O)CC(O)(CC(=O)O)C(=O)O`, the “Percent Effect” value is 5.66%. With `COc1cccc(C(=O)N2CCOC3(CCCN(C(C)=O)C3)C2)c1` (stereo not drawn), the “Percent Effect” value is 5.566%. As to `CNc1ncc(-c2ccc(NC(=O)[C@@H]3CCCCN3)cc2)cn1`, the “Percent Effect” value is -9.316%. The value for `c1cc(-c2nc(CN3CCn4c(nnc4C4CC4)C3)cs2)cs1` was 159.7%. As for `CCCN1C[C@H]2CC[C@@H]1CN(Cc1cccc(-n3cccn3)c1)C2`, the figure is -1.729%; as for `CN(C)c1nc(N)nc(CN2CCCC2c2ccsc2)n1` (stereo not drawn), 64.16%. As for `Cc1ccc(N2CCC3(CCN(C(=O)c4ccccn4)CC3)CC2)nn1.O=C(O)C(F)(F)F.O=C(O)C(F)(F)F`, the figure is -19.27%; as for `c1ccc2c(c1)CN(c1ncnc3c1CCNC3)CCO2`, 22.91%.

Regarding `CC(C)CCN1C[C@H]2C[C@H](C(=O)NCC(C)C)[C@@H](C1)O2.O=C(O)C(F)(F)F`, the “Percent Effect” value was 22.63%. The value for `COCCNS(=O)(=O)c1cccc2c1CN(C(=O)c1cnccn1)CC2` was 3.399%; that for `CCC(NC(=O)Nc1ccc(OC)c(C)c1)c1noc(C)n1` (stereo not drawn) was 14%. For `COc1ccc(CN2CC(O)CN(C(=O)OCC(C)C)CC2=O)cc1` (stereo not drawn), the “Percent Effect” value is 43.83%. The value for `CNC(=O)CN1CCOCC12CCN(C(=O)c1ccccc1)CC2.O=C(O)C(F)(F)F` was -17.78%. The value for `Cc1cccc(CN2CCC3(CC2)NC(=O)CC3c2ccccc2)n1.O=C(O)C(F)(F)F` (stereo not drawn) was -4.61%; that for `O=C1N(Cc2ccc(F)c(F)c2)CCCC12CCN(C1CCCCC1)C2` (stereo not drawn) was 88.26%; that for `CCN1C(=O)CCC12CCCN(Cc1nccs1)CC2.O=C(O)C(F)(F)F` (stereo not drawn) was -119%. As for `CCC1=N[C@@]2(CC[C@@H]3CN(CC4CC4)C[C@@H]32)C(=O)N1C.O=C(O)C(F)(F)F`, the figure is 5.845%.

For the molecule `CNC(=O)CN1CC[C@H]2CN(C(=O)c3ccc(C)cc3)C[C@H]2C1.O=C(O)C(F)(F)F`, the “Percent Effect” value is given as -25.29%. The value for `COC(=O)N1CCC2(CC1)N=C(CCC(C)C)NC2=O` was 95.71%; that for `CSc1ncccc1C(=O)N1CCC2(CC1)OCCCC2O` (stereo not drawn) was 9.306%. With `Cc1nc(CCN)cc(N2CCOc3ccc(Cl)cc3C2)n1`, the “Percent Effect” value came out at 51.61%. As for `Cc1ccc(N2CC[C@@H]3[C@@H]2CCN3C(=O)Cc2ccsc2)nn1.O=C(O)C(F)(F)F`, the figure is 8.036%; as for `Cc1nc(C)n(CC2CCCN(c3ncnc4ccccc34)C2)n1` (stereo not drawn), -1.971%.

As to `CCn1nc(CC(C)C)cc1C(=O)NCCCOC`, the “Percent Effect” value was determined as 92.73%. As to `CC(=O)Nc1cc(C2CC2)nn1-c1nc(C)c(C)c(=O)[nH]1`, the “Percent Effect” value is recorded as 27.84%.

On to `O=C(c1cc(-c2ccn(CC3CC3)n2)n2ccccc12)N1CCOCC1`, for which the “Percent Effect” value is 104.4%. For the molecule `CC(C)n1cnnc1CN(C)Cc1cnc(-c2ccccn2)nc1`, the “Percent Effect” value is 32.7%. The value for `c1csc(-c2nc(CNCCn3cccn3)cs2)c1` was 10.7%; that for `Cc1ccc(CN2CC[C@H](c3nnc(COc4ccc(F)cc4)o3)C2)o1` was 102.2%. The value for `O=C(O)C(F)(F)F.O=C(c1ccncc1F)N1CCc2onc(COc3cccnc3)c2C1` was 2.972%. As for `Cc1nc(CN2CCc3ncnc(-c4ccc(F)cc4)c3CC2)cs1.O=C(O)C(F)(F)F`, the figure is -9.802%; as for `O=C(NCc1cnn2cccnc12)c1cccc(CC2CCNCC2)c1`, 70.42%.

With `O=C(O)CC(O)(CC(=O)O)C(=O)O.c1ccc([C@@H]2CN(Cc3cccnc3)C[C@H]2c2cc[nH]n2)cc1`, the “Percent Effect” value is listed as -3.502%. As to `Cc1cc(NCc2ccc(CO)cc2)n2nc(C)cc2n1`, the “Percent Effect” value was 10.67%. `Cc1cc(C)n(CC2CCCN2C(=O)c2nccc3ccccc23)n1` (stereo not drawn): the “Percent Effect” value is 3.715%. As for `CN1CCC/C1=N\S(=O)(=O)c1ccc(NC(=O)c2ccc(Cl)cc2)cc1`, the figure is -4.489%; as for `Cc1cnn(CCNCc2csc(C)n2)c1`, 4.294%. Turning to `Cc1cc(N2CCCC2Cn2nc(C)cc2C)n2ncnc2n1` (stereo not drawn), the “Percent Effect” value is 11.78%. As for `CC1CN(CC2CCCC2)CCN1c1ccc2nncn2n1` (stereo not drawn), the figure is 85.93%; as for `CSc1ccc(C(=O)N2CC(=O)N(CC(C)(C)C)CC(O)C2)cc1` (stereo not drawn), 67.49%; as for `CN(C)C(=O)[C@@H]1C[C@@H]2CCN(Cc3nccs3)C[C@@H]2O1.O=C(O)C(F)(F)F`, -1.901%.

`CN(Cc1ccncc1)Cc1nccn1Cc1ccccc1`: the “Percent Effect” value is recorded as 6.234%. Regarding `Cc1nnc([C@]23COC[C@H]2CN(S(=O)(=O)c2cccnc2)C3)o1.O=C(O)C(F)(F)F`, the “Percent Effect” value is 48.22%. The value for `Cl.N[C@@H](Cc1ccccc1)c1nnc(S(=O)(=O)Cc2ccc(Cl)cc2)o1` was -31.2%; that for `COCCN1C(=O)C[C@H]2[C@H]1CCN2Cc1ccccc1.O=C(O)C(F)(F)F` was 3.349%.

`CCc1noc(CN2CCN(C(=O)c3ccccn3)CC2)n1`: the “Percent Effect” value was 7.072%. As for `COc1ccccc1CN1CC(O)CN(S(=O)(=O)C(C)C)CC1=O` (stereo not drawn), the “Percent Effect” value was 61.24%.

Take `CC(C)(C)OC(=O)N1CC(=O)N(Cc2ccco2)CC(O)C1` (stereo not drawn): the “Percent Effect” value amounted to 11.64%.

Turning to `CCc1c(C)[nH]c(C2(N)CCCCC2)nc1=O.Cl`, the “Percent Effect” value was found to be -31.03%. The value for `c1cnn(CCNCc2csc(-c3ccsc3)n2)c1` was 52.72%; that for `O=C(O)C(F)(F)F.O=C(O)C(F)(F)F.c1cc(CN2CCO[C@H]3[C@H](OCC4CCCC4)CC[C@@H]32)ccn1` was 3.983%; that for `Cc1ccc(N2CCO[C@H]3CN(CC4CC4)C[C@H]32)nn1.O=C(O)C(F)(F)F.O=C(O)C(F)(F)F` was -7.487%.

For the molecule `COc1ccc(CNC(=O)N2CCN(CC(O)C3CC3)CC2)cc1.Cl` (stereo not drawn), the “Percent Effect” value amounted to 14.41%. As for `Cn1ccc(C(=O)N2C[C@H]3CCC[C@@]3(COCc3cccnc3)C2)n1.O=C(O)C(F)(F)F`, the figure is -13.25%.

As for `COc1cc(Cl)cc(CN2CCCC(N3CCOCC3)C2)c1OC` (stereo not drawn), the “Percent Effect” value was 2.91%. The value for `Cc1nc(CN2C[C@@H]3CN(C(=O)c4ccnnc4)C[C@@H]3C2=O)cs1.O=C(O)C(F)(F)F` was 0.6336%; that for `CCC1=N[C@@]2(CC[C@@H]3CN(Cc4ccccc4C)C[C@@H]32)C(=O)N1C.O=C(O)C(F)(F)F` was -3.912%; that for `CN1CC(=O)N(c2cnn(C)c2)CC12CCN(CC1CC1)C2.O=C(O)C(F)(F)F.O=C(O)C(F)(F)F` (stereo not drawn) was -40.13%. On to `O=C(O)C(F)(F)F.O=C([C@@H]1C[C@@H]2CCN(CCc3ccccc3)C[C@H]2O1)N1CCCC1`, for which the “Percent Effect” value is recorded as 7.524%. As for `CC(C1CCN(Cc2ccc(OC(F)F)cc2)CC1)N1CCOCC1` (stereo not drawn), the figure is 96.37%. The value for `Cc1nnc(N2CC[C@H]3C[C@H](C(=O)N4CCOCC4)O[C@H]3C2)s1.O=C(O)C(F)(F)F` was 5.897%; that for `CCN(C)S(=O)(=O)N1CCCC(c2nc(-c3ccccc3)c[nH]2)C1` (stereo not drawn) was 14.48%; that for `COCCN1CCCC1c1ccnc(-c2ccccc2)n1` (stereo not drawn) was 20.75%. Turning to `Cn1cccc1C(=O)N1CCO[C@@H]2CN(Cc3nccs3)C[C@@H]2C1.O=C(O)C(F)(F)F`, the “Percent Effect” value is given as -1.358%. The value for `O=C1NCCCC1NC(=O)C1(c2cccc(Cl)c2)CCC1` (stereo not drawn) was 0.8202%. As to `COc1ccccc1C(=O)N1CC(=O)N(CC2CC2)CC(O)C1` (stereo not drawn), the “Percent Effect” value is on record as 43.16%.

With `Cc1ccc(CN(CCCn2ccnc2)Cc2cc(F)ccc2F)s1.O=C(O)CC(O)(CC(=O)O)C(=O)O`, the “Percent Effect” value stood at 105.9%.

Take `Cc1ccc(C(=O)N2CCN3C[C@H](Oc4cccnc4)C[C@H]3C2)cn1.O=C(O)C(F)(F)F.O=C(O)C(F)(F)F.O=C(O)C(F)(F)F`: the “Percent Effect” value is reported as -27.6%. As for `Cc1[nH]c2ccc(Cl)cc2c1CCNc1ncnc2c1CCNC2`, the figure is 96.99%.

Consider `COc1cc(N2CCC3(CCN(Cc4nccs4)CC3)C2)ncn1.O=C(O)C(F)(F)F`, for which the “Percent Effect” value was determined as 24.13%. As for `COc1c(C2CCCN2CC(=O)Nc2nc(C)cs2)c(C)nn1C` (stereo not drawn), the figure is 75.33%. The value for `Cc1cc(NCCNc2cccnc2)nc(N)n1` was -13.91%; that for `FC1(F)CCN(Cc2ccncc2)CC12CCN(Cc1ccccn1)C2.O=C(O)C(F)(F)F.O=C(O)C(F)(F)F.O=C(O)C(F)(F)F` (stereo not drawn) was -15.56%; that for `Cc1ccc(S(=O)(=O)c2ncccc2CN2CCOCC2)cc1` was -21.96%. The value for `CN(CCO)C[C@@H]1CN(C2CCN(c3ccccc3Cl)CC2)C[C@@H]1CO` was 81.68%; that for `Cc1cc(CCC(=O)N(C)C)nc(C2CCCCN2)n1.Cl.Cl` (stereo not drawn) was -7.222%.

Regarding `CCN(CC)S(=O)(=O)N1CCCC1c1cccc(Nc2ncc(C)s2)n1` (stereo not drawn), the “Percent Effect” value came to 70.89%. The value for `O=C(O)C(F)(F)F.O=C(O)C(F)(F)F.O=C(O)C(F)(F)F.c1ccc(CN2CCC3(CC2)CCN(Cc2cccs2)C3)nc1` was -44.21%; that for `O=S(=O)(Cc1nc(C2CC2)no1)c1ccccc1F` was 12.43%; that for `NCC1CCC2(CCN(C(=O)c3ccccn3)CC2)CO1.O=C(O)C(F)(F)F.O=C(O)C(F)(F)F` (stereo not drawn) was 3.829%. The value for `COc1ncccc1C(=O)N1CC[C@]2(C[C@@H](Oc3cccnc3)CO2)C1.O=C(O)C(F)(F)F.O=C(O)C(F)(F)F` was -28%; that for `COCCC(=O)N1C[C@H]2CN(Cc3cccc(C)n3)C(=O)[C@H]2C1.O=C(O)C(F)(F)F` was -12.42%; that for `O=C(CCN1CCCN(c2nccs2)CC1)NCC1CCCCC1` was 0.6887%. As for `CO[C@@H]1CO[C@@]2(CCCN(Cc3nc(C)cs3)C2)C1.O=C(O)C(F)(F)F`, the figure is 0.7459%; as for `Cc1cc2n(n1)CC(CNC1CCN(Cc3ccncc3)CC1)CN2` (stereo not drawn), -16.93%.

With `CCOc1nc2cccnc2n(CC(=O)NCCOC)c1=O`, the “Percent Effect” value was determined as 5.103%.
